Where “and” joins values, the source holds several entries; their conditions need not be identical. Identical values can stand only once. Screen size: about 5,500 compounds; about 2,000 (36%) were called active. Not shown: some 18% with an inconclusive outcome. Rule as the data show it: active = normalized growth mostly below about 0.91 (no sharp cut-off); inconclusive = no clear call, values can overlap the other calls; inactive = mostly above about 0.92. Some of the results follow.
Assay: chemical genetic growth profiling, strain panel (AID 1159580);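 also: tested at 20 µM; growth read once vehicle control cultures reached saturation at 30 °C; 1 = growth at the plate median or of vehicle wells; lower values mean less growth of the strain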
Details: S. cerevisiae deletion strains, growth OD

Measured: normalized growth

COc1cc([C@@H]2c3cc4c(cc3[C@H](OC(C)=O)[C@H]3COC(=O)[C@@H]23)OCO4)cc(OC)c1OC
inactive: locus YAL021C, strain ccr4, active compounds read low 1.01 | locus YAL026C, strain drs2, active compounds read low 0.991 | locus YAL030W, strain snc1, active compounds read low 1.01 | locus YBL061C, strain skt5, active compounds read low 1.01 | locus YBR009C, strain hhf1, active compounds read low 0.996 | locus YBR021W, strain FUR4, active compounds read low 1.01 | locus YBR023C, strain chs3, active compounds read low 1.01 | locus YBR171W, strain sec66, active compounds read low 1 | locus YBR229C, strain ROT2, active compounds read low 1.01 | locus YBR231C, strain swc5, active compounds read low 1.01 | locus YBR279W, strain paf1, active compounds read low 1 | locus YCL011C, strain gbp2, active compounds read low 1 | locus YCL016C, strain dcc1, active compounds read low 1 | locus YCL029C, strain bik1, active compounds read low 1.01 | locus YCL069W, strain vba3, active compounds read low 1 | locus YCR088W, strain abp1, active compounds read low 0.982 | locus YDL005C, strain med2, active compounds read low 1 | locus YDL035C, strain GPR1, active compounds read low 1.02 | locus YDL040C, strain nat1, active compounds read low 1 | locus YDL074C, strain BRE1, active compounds read low 1.02 | locus YDL101C, strain DUN1, active compounds read low 1.01 | locus YDL185W, strain tfp1, active compounds read low 1.03 | locus YDL192W, strain arf1, active compounds read low 1.04 | locus YDR001C, strain nth1, active compounds read low 0.99 | locus YDR069C, strain doa4, active compounds read low 1.01 | locus YDR101C, strain arx1, active compounds read low 1.01 | locus YDR137W, strain rgp1, active compounds read low 1.03 | locus YDR150W, strain NUM1, active compounds read low 1.01 | locus YDR159W, strain sac3, active compounds read low 1.01 | locus YDR162C, strain NBP2, active compounds read low 1.01 | locus YDR195W, strain ref2 0.972 | locus YDR297W, strain sur2, active compounds read low 1.01 | locus YDR318W, strain mcm21, active compounds read low 1.02 | locus YDR334W, strain swr1, active compounds read low 0.969 | locus YDR335W, strain msn5, active compounds read low 1.01 | locus YDR388W, active compounds read low 1.02 | locus YDR392W, strain spt3, active compounds read low 0.998 | locus YDR502C, strain sam2, active compounds read low 1.01 | locus YEL003W, strain gim4, active compounds read low 0.998 | locus YEL037C, strain rad23, active compounds read low 0.985 | locus YEL061C, strain CIN8 (second series), active compounds read low 0.98 | locus YEL061C, strain CIN8, active compounds read low 1.01 | locus YER015W, strain faa2, active compounds read low 1.01 | locus YER016W, strain bim1, active compounds read low 1.01 | locus YER110C, active compounds read low 1.02 | locus YER111C, strain swi4, active compounds read low 1.01 | locus YER155C, strain BEM2 (second series), active compounds read low 1.01 | locus YER155C, strain BEM2, active compounds read low 0.998 | locus YER167W, strain BCK2, active compounds read low 1.02 | locus YFR010W, strain ubp6, active compounds read low 0.98 | locus YGL078C, strain dbp3, active compounds read low 1.03 | locus YGL086W, strain mad1, active compounds read low 1.01 | locus YGL167C, strain pmr1, active compounds read low 1 | locus YGL173C, strain kem1, active compounds read low 1.01 | locus YGL227W, strain vid30, active compounds read low 0.994 | locus YGL240W, strain doc1, active compounds read low 1.01 | locus YGL248W, strain PDE1, active compounds read low 1.01 | locus YGL253W, strain hxk2, active compounds read low 1 | locus YGR078C, strain PAC10, active compounds read low 1.02 | locus YGR135W, strain pre9, active compounds read low 1.03 | locus YGR252W, strain gcn5, active compounds read low 1.01 | locus YHR013C, strain ard1, active compounds read low 1.01 | locus YHR027C, strain rpn1, active compounds read low 0.993 | locus YHR030C, strain SLT2, active compounds read low 1.01 and 0.979 | locus YHR079C, strain IRE1 (second series), active compounds read low 1.03 | locus YHR079C, strain IRE1, active compounds read low 0.985 | locus YHR094C, strain hxt1, active compounds read low 1.03 | locus YHR129C, strain ARP1, active compounds read low 1.01 | locus YHR142W, strain chs7, active compounds read low 0.995 | locus YHR200W, strain rpn10, active compounds read low 1.04 | locus YIL066C, strain RNR3, active compounds read low 1.02 | locus YIL073C, strain SPO22, active compounds read low 1.07 | locus YIL125W, strain kgd1, active compounds read low 1.01 | locus YIR030C, strain dcg1, active compounds read low 1.01 | locus YJL092W, strain hpr5, active compounds read low 0.986 | locus YJL095W, strain BCK1 (second series), active compounds read low 0.999 | locus YJL095W, strain BCK1, active compounds read low 1.01 and 1.04 | locus YJL115W, strain asf1, active compounds read low 0.993 | locus YJL129C, strain trk1, active compounds read low 1.01 | locus YJL134W, strain LCB3, active compounds read low 1.01 | locus YJL154C, strain vps35, active compounds read low 0.978 | locus YJL164C, strain tpk1, active compounds read low 1.01 | locus YJL166W, strain qcr8, active compounds read low 1.02 | locus YJL168C, strain set2, active compounds read low 1.02 | locus YJL187C, strain SWE1 (second series), active compounds read low 1.02 | locus YJR043C, strain POL32, active compounds read low 1.01 | locus YJR066W, strain TOR1, active compounds read low 0.931 | locus YKL009W, strain mrt4, active compounds read low 0.999 | locus YKL068W, active compounds read low 1.01 | locus YKL085W, strain MDH1 (second series), active compounds read low 1 | locus YKL085W, strain MDH1, active compounds read low 1 | locus YKL160W, strain elf1, active compounds read low 1.01 | locus YKL190W, strain CNB1, active compounds read low 1.01 | locus YKR001C, strain vps1, active compounds read low 1.03 | locus YKR026C, strain gcn3, active compounds read low 0.997 | locus YKR091W, strain srl3, active compounds read low 1 | locus YLL001W, strain dnm1, active compounds read low 0.991 | locus YLL026W, active compounds read low 1.01 | locus YLL041C, strain sdh2, active compounds read low 0.997 | locus YLR027C, strain aat2, active compounds read low 1 | locus YLR039C, strain RIC1, active compounds read low 1.01 | locus YLR058C, strain SHM2, active compounds read low 1.01 | locus YLR102C, strain apc9, active compounds read low 1.03 | locus YLR113W, strain HOG1, active compounds read low 1.08 | locus YLR221C, strain rsa3, active compounds read low 1.01 | locus YLR258W, strain gsy2, active compounds read low 1.01 | locus YLR262C, strain YPT6 (second series), active compounds read low 0.956 | locus YLR262C, strain YPT6, active compounds read low 1.07 | locus YLR268W, strain sec22, active compounds read low 1.01 | locus YLR320W, strain mms22, active compounds read low 1.01 | locus YLR330W, strain CHS5, active compounds read low 1.01 | locus YLR342W, strain FKS1 (second series), active compounds read low 1.02 | locus YLR342W, strain FKS1, active compounds read low 1 | locus YLR357W, strain rsc2, active compounds read low 0.973 | locus YLR370C, strain arc18, active compounds read low 1.02 | locus YLR371W, strain rom2, active compounds read low 1.02 | locus YLR384C, strain iki3, active compounds read low 0.994 | locus YLR418C, strain cdc73, active compounds read low 1.03 | locus YML016C, strain PPZ1, active compounds read low 1.01 | locus YML032C, strain rad52, active compounds read low 1.02 | locus YML120C, strain ndi1, active compounds read low 1.01 | locus YML124C, strain tub3, active compounds read low 1.02 | locus YMR058W, strain fet3, active compounds read low 1 | locus YMR078C, strain ctf18, active compounds read low 1.05 | locus YMR125W, strain sto1, active compounds read low 0.986 | locus YMR129W, active compounds read low 1 | locus YMR205C, strain PFK2, active compounds read low 0.995 | locus YMR223W, strain ubp8, active compounds read low 1.03 | locus YMR231W, strain pep5, active compounds read low 1 | locus YMR263W, strain SAP30, active compounds read low 1.01 | locus YMR307W, strain GAS1, active compounds read low 1.04 | locus YNL067W, strain RPL9B, active compounds read low 1.02 | locus YNL071W, strain lat1, active compounds read low 0.991 | locus YNL183C, strain NPR1, active compounds read low 0.972 | locus YNL209W, strain ssb2, active compounds read low 0.989 | locus YNL233W, strain BNI4, active compounds read low 1.01 | locus YNL248C, strain rpa49, active compounds read low 0.961 | locus YNL250W, strain rad50, active compounds read low 1.03 | locus YNL271C, strain bni1, active compounds read low 1.02 | locus YNL298W, strain CLA4, active compounds read low 1.02 | locus YNL307C, strain MCK1, active compounds read low 1.02 | locus YNL322C, strain KRE1 (second series), active compounds read low 1 | locus YNL322C, strain KRE1, active compounds read low 1.01 | locus YNR049C, strain mso1, active compounds read low 0.993 | locus YNR052C, strain pop2, active compounds read low 1.03 | locus YOL006C, strain TOP1, active compounds read low 1.07 | locus YOL012C, strain htz1 0.847 | locus YOL147C, strain pex11, active compounds read low 1.01 | locus YOR001W, strain rrp6, active compounds read low 0.987 | locus YOR061W, strain CKA2, active compounds read low 1.01 | locus YOR069W, strain VPS5, active compounds read low 1.01 | locus YOR070C, strain gyp1, active compounds read low 1.01 | locus YOR080W, strain dia2, active compounds read low 1 | locus YOR083W, strain WHI5, active compounds read low 1.01 | locus YOR106W, strain vam3, active compounds read low 1 | locus YOR136W, strain idh2, active compounds read low 1.02 | locus YOR144C, strain elg1, active compounds read low 1.01 | locus YOR184W, strain ser1, active compounds read low 1.03 | locus YOR231W, strain MKK1, active compounds read low 0.986 | locus YOR265W, strain rbl2, active compounds read low 1 | locus YOR270C, strain vph1, active compounds read low 0.847 | locus YOR290C, strain snf2, active compounds read low 1.01 | locus YOR316C, strain cot1, active compounds read low 1.01 | locus YPL051W, strain arl3, active compounds read low 1.03 | locus YPL078C, strain atp4, active compounds read low 0.978 | locus YPL106C, strain sse1, active compounds read low 1.01 | locus YPL240C, strain hsp82, active compounds read low 0.993 | locus YPL241C, strain CIN2, active compounds read low 1.02 | locus YPL256C, strain CLN2, active compounds read low 1 | locus YPR119W, strain clb2, active compounds read low 1.04 | locus YPR141C, strain kar3, active compounds read low 1.03 | locus YPR163C, strain tif3, active compounds read low 1.03 | locus YPR167C, strain met16, active compounds read low 1.01 | strain wtn01, active compounds read low 1.03

Source: PubChem BioAssay AID1159580 (chemical genetic matrix, 2015)
